From the supplement of paper PMC6555819

How the values were obtained:
Assay in all cases: PBM binding z-score (relative to random genomic background probes); higher = stronger binding; sequences stand for … in GC…GCGATTGACAGCGTAGAATGAAGG
[1] = tested on: RARb homodimer (NR concentration 270 nM)
Procedure, shortened: (§1)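 The probes on custom Agilent 4×180K protein-binding microarrays were double-stranded, with 34-nt variable regions bearing direct-repeat seeds, single-nucleotide variants, half-site ablations and random human genomic background sequences. Incubation lasted 1 h with ligand-free nuclear receptor dimers in PBS pH 7.4, 2% milk, 0.02% Triton X-100, 1 mM DTT, 0.2 mg/mL BSA and 0.4 mg/ml salmon testes DNA. Antibodies against each partner (one per run) detected bound dimers, and fluorescence scans were regression-normalized. Binding z-scores take the random background probes as reference.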

[2] = tested on: RARg:RXRa (NR concentration 270 nM, RXRa partner concentration 90 nM)
Procedure, shortened: as §1

[3] = tested on: RARg homodimer (NR concentration 270 nM)
Procedure, shortened: as §1

[4] = tested on: RXRa DBDmut IVT, anti-RXR (DBD mutation: RXRa K156A/R161A, NR concentration 90 nM)
Procedure, shortened: as §1

[5] = tested on: RXRa homodimer (NR concentration 180 nM)
Procedure, shortened: as §1

[6] = tested on: THRa:RXRa (NR concentration 90 nM, RXRa partner concentration 90 nM)
Procedure, shortened: as §1

[7] = tested on: THRa homodimer (NR concentration 90 nM)
Procedure, shortened: as §1

[8] = tested on: VDR:RXRa (NR concentration 270 nM, RXRa partner concentration 90 nM)
Procedure, shortened: as §1

[9] = tested on: VDR homodimer (NR concentration 270 nM)
Procedure, shortened: as §1

| Sequence | PBM binding z-score [1] | PBM binding z-score [2] | PBM binding z-score [3] | PBM binding z-score [4] | PBM binding z-score [5] | PBM binding z-score [6] | PBM binding z-score [7] | PBM binding z-score [8] | PBM binding z-score [9] |
| --- | --- | --- | --- | --- | --- | --- | --- | --- | --- |
| ATATGTAGGTTACATCCGGGACATTCAGGCTATG | 0.852 | 1.56 | 1.27 | 0.669 | 1.27 | 2.66 | 1.46 | 1.14 | 0.967 |
| GTACCCAGGTGAATAGGTCGTTGATGAGTAGGCG | 1.16 | 1.5 | 0.814 | -0.431 | 1.18 | 1.31 | 0.537 | 0.54 | 0.0528 |
| CGAACTAGGTCAGAACAGGACAGTCAAGGATGAT | 2.26 | 2.65 | 3.09 | 0.873 | 1.35 | 3.42 | 0.288 | 0.754 | 0.29 |
| CGTCCTAGGTCATAGGAGGTCAGTGAAGACAGAT | 4.83 | 5.44 | 5.84 | 2.08 | 4.28 | 5.13 | 1.73 | 5.59 | 2.29 |
| CCTTACGGGTCACTCCGGGTTATAGCATCGGAGT | 2.96 | 4.46 | 4.12 | 1.3 | 4.73 | 4.89 | -0.126 | 4.18 | 1.25 |
| CCGACTGGGGCTGAAAGGTTACCATACCATCCGG | 1.92 | 1.33 | 0.724 | -0.859 | 1.75 | 0.974 | -0.189 | 0.343 | -0.252 |
| GCTGCTAGGTCAGGTTGGTCAGATAACGGGTACG | 2.53 | 2.71 | 3.5 | 0.652 | 1.12 | 1.84 | 0.684 | 0.794 | 1.02 |
| CTCGTAAGGTCGGTTGAGGTGAGTATACGGATAA | 1.99 | 1.89 | 2.09 | 1.26 | 1.44 | 5.11 | 2.39 | 1.75 | 0.937 |
| ACAGAGAGGTGATGAAGGTAACTCAGGCTATCAT | 0.584 | 0.531 | 0.832 | -0.266 | 0.587 | 1.33 | 0.312 | 0.7 | -0.222 |
| TAGCCTAGGTCAGTTCGGGCCAGTATACGCTATA | 2.51 | 2.29 | 3.3 | 0.0401 | 0.716 | 4.04 | 0.352 | 0.785 | 0.242 |
| ACTATTAGTTGACTTAGCGCAACCGATACGACGC | -0.331 | 0.0723 | 0.494 | 0.553 | 0.244 | -0.258 | -0.16 | 0.0494 | 0.12 |
| ACTATTAGTCGAGACGAGGGCAACCGATAGGTTG | 0.973 | 0.43 | 0.663 | 0.357 | 0.46 | 0.977 | 0.0699 | 0.293 | 0.358 |
| TCTTGTAGATCTAAGGTTAAGAAAGCCGAAGCCT | 0.513 | 0.36 | 0.019 | 1.06 | 1.21 | 2.16 | 1.26 | 0.651 | -0.0148 |
| TCTTGTAGATCAACGGTTAAGAAAGCCGAAGCCT | -0.249 | -0.0923 | -0.227 | 0.721 | 0.21 | -0.24 | -0.541 | 0.234 | -0.227 |
| CCTTGTTGGTCAAGGTCACACACGCTATAGGTAC | 4.53 | 4.56 | 4.95 | 1.83 | 4.51 | 4.31 | 4.1 | 3.83 | 3.13 |
| ACTATTAGTTGAGACGAGGGCTACCGATAGGTTG | -0.26 | 0.564 | 0.518 | 0.406 | 0.235 | 0.224 | -0.838 | -0.103 | -0.209 |
| TCAAATAGGTAATACAGGTGAAAGTCGGCATCTA | 0.557 | 0.633 | 0.49 | 1.74 | 1.14 | 0.877 | -0.0126 | 1.28 | 0.0898 |
| CTCGAAAGGTCGGTTGAGGTGAGTAGACGGATAA | 2.44 | 2.67 | 2.67 | 0.673 | 2.28 | 5.01 | 1.3 | 1.99 | 0.235 |
| CCGACTGGGGCATAAGTTTACCATAAGCCAGCCC | 0.519 | 0.0613 | 0.233 | 0.17 | -0.0212 | -0.345 | -0.433 | -0.462 | -0.134 |
| CGAACTAGGCCATTGACAGGACAGTGAATAGTAA | 0.319 | 0.281 | 0.586 | 0.349 | 0.0322 | 0.198 | -0.102 | -0.259 | -0.193 |
| TAGCCTAGGTCATGGGCCAGTATGCCACGCGAAC | 3.09 | 4.15 | 4.47 | 0.363 | 3.54 | 3.07 | 1.16 | 1.98 | 0.214 |
| CCGAGTAGGTTATAGGGCATTCAGGCAACGGTGA | 1.33 | 0.821 | 0.848 | 0.485 | 1.19 | 0.932 | 0.256 | 0.402 | 0.435 |
| CCTAGCAGGCCAATCTGGGTCACTAAAGGCTTGA | 2.01 | 0.915 | 1.17 | 0.23 | 0.402 | 3.4 | 0.446 | 0.366 | 0.000244 |
| CAAACTACGTCACAGAGGTCAAAGTCCGTGCGTA | 4.71 | 5.46 | 4.64 | 1.87 | 6.27 | 3.7 | 1.47 | 5.85 | 4.03 |
| CCGAATGGGGCAAAGGTTACCATACTCAGTACGA | 2.37 | 3.65 | 1.72 | 0.549 | 4.27 | 1.86 | -0.191 | 1.77 | 0.204 |
| CGAACTAGGTCAGTGACAGGACAGTGAATAGTAA | 2.76 | 3.47 | 3.9 | 0.653 | 1.34 | 1.98 | 0.499 | 0.664 | 0.295 |
